Results taken from the supplement of paper PMC9942566.
± gives the standard deviation of the averaged measurements.

Tested on: Serratia marcescens K904 PosmB-luxCDABE reporter (pMQ747)
Test: PosmB-lux reporter fold induction (RLU/OD600 relative to no-compound control), highest over Biolog concentrations; higher = stronger reporter activation
Conditions: Biolog plate: PM13; well positions: A9-12; ΔrcsB mutant CMS5177; 4 h
Description: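 Serratia marcescens K904 (wild type) or its isogenic ΔrcsB mutant, carrying the Rcs-dependent PosmB-luxCDABE reporter plasmid pMQ747, was grown in LB at OD600 0.1 in Biolog Phenotype MicroArray plates PM11-20 for 4 h at 30-32°C. Each compound is present at 3-4 proprietary concentrations (not stated); per the Fig. S1 legend the value given is the highest fold over those wells. Three independent trials.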

| SMILES | PosmB-lux reporter fold induction |
| --- | --- |
| [Cl][Ni][Cl] [Nickel chloride] | 1.06 ± 0.2 |

Same assay, conditions: Biolog plate: PM18; well positions: H9-12; ΔrcsB mutant CMS5177; 4 h

| SMILES | PosmB-lux reporter fold induction |
| --- | --- |
| CC1=CC(=O)c2c(O)cccc2C1=O [plumbagin] | 1.11 ± 0.53 |
